Screens: PubChem BioAssay, several laboratories
BH1578 lux ind = quorum light induction in luxS cqsA deficient V. cholerae | V. cholerae BH1578 lux reporter, luminescence, 6 h | activation, % at 18.7 µM | AID 588436 | 350,000 tested, 0.16% active; in the data active = activation mostly above about 9.7%, no sharp cut-off; inconclusive = no clear call, values can overlap the other calls; inactive = mostly below about 3.7%
BJeLR lethal = kills HRASV12-expressing BJeLR cells | BJeLR (HRASV12) viability, CellTiter-Glo ATP luminescence, 48 h | inhibition, % (no concentration beside the values) | 300,000 tested, 0.17% active | AID 1554; in the data active = inhibition above about 50%; inconclusive = no clear call, values can overlap the other calls
BoNT-A LC inh2 = blocks Botulinum neurotoxin A light chain protease | multiplex microsphere protease substrate cleavage, flow cytometry | inhibition, % at 10 µM | 360,000 tested, 0.17% active | AID 588499; also: plate controls were buffer without enzyme for full effect and enzyme alone for no effect
BoNT F protease = inhibitors of Botulinum neurotoxin F light chain protease. Multiplex microsphere protease cleavage assay, flow cytometry. inhibition, % at 10 µM. 360,000 tested, 0.22% active. AID 588497; in the data active = inhibition above about 35%, passing the limit was not always enough; inconclusive = no clear call, values can overlap the other calls; also: plate controls were buffer without enzyme for full effect and enzyme alone for no effect
Bead autofluor = compound fluorescence in toxin protease inhibitor counterscreen. compound autofluorescence counterscreen, microsphere flow cytometry; active compounds read high. fluorescence intensity (no concentration beside the values). 360,000 tested, 3.1% active; in the data active = fluorescence intensity above about 16000; inconclusive = no clear call, values can overlap the other calls
Anthrax LF inh2 = blocks Bacillus anthracis lethal factor protease | inhibition, % at 10 µM | AID 588501 | P15917 | multiplex microsphere protease cleavage assay, LF | 360,000 tested, 0.12% active; also: plate controls were buffer without enzyme for full effect and enzyme alone for no effect
* = called active by the depositor; i = inactive; ? = inconclusive; nt = no result shown. Rows were chosen to be rich in hits. Some 3.7% of all compounds tested hit in one or more screens of this group. Rule as the data show it, unless noted: active = inhibition above about 30%; inconclusive = no clear call, values can overlap the other calls; inactive = below that.

SMILES	BH1578 lux ind	BJeLR lethal	BoNT-A LC inh2	BoNT F protease	Bead autofluor	Anthrax LF inh2
CCOc1c(Cl)cc(C(=O)NCCN2CCCCC2)cc1Cl	1	4	4	4	22799*	2
COc1cc(CCNC(=O)c2ccccc2NC(=O)C2=C(C)OCCS2)cc(OC)c1OC	-1	-4	-2	2	4620	0
Cc1noc(C)c1CSc1ccc(Br)cc1	i	9	1	-4	10395	-4
COc1ccc(C(=O)Nc2ccc(N3CCOCC3)cc2)cc1S(=O)(=O)N1CCOCC1	-6	nt	3	3	?	8
COc1ccc(CNCC(O)(c2ccc(Cl)cc2)c2ccc(Cl)cc2)cc1OC	-1	nt	-6	-22	18261*	-5
Cc1nnc2c3ccccc3c(-c3cccc4ccccc34)nn12	i	nt	?	8	19934*	-6
CCOC(=O)c1c(C)c(C(=O)NCCN2CCOCC2)c(C)n1CC	i	6	-5	-7	17127*	-4
Cc1ccc(OCC(=O)NCCN2CCOCC2)cc1C	i	7	0	10	3504	-3
O=C(Nc1ccc(Cl)cc1C(=O)Nc1ccc(Br)cn1)c1ccco1	i	-8	-2	-6	20162*	0
COC(=O)CC1(c2ccc(OC)cc2)C(=O)c2ccccc2C1=O	i	3	?	?	4649	-5
COC1C(CO)OC(n2c3c(Cl)cccc3c3c4c(c5c6cccc(Cl)c6[nH]c5c32)C(=O)NC4=O)C(O)C1O (stereo not drawn)	i	nt	1	-16	3865	-5
CC(C)CC(=O)Nc1cccc(-c2nc3ccccc3o2)c1	i	-2	0	-2	23031*	1
Cc1nn(-c2ccccc2[N+](=O)[O-])c(=O)c2ccccc12	-1	19	-1	1	4554	-3
Cc1cccc(Nc2nc(N)nc(CN3CCN(C)CC3)n2)c1	-2	-1	-1	-4	23797*	-1
CCc1nc2ccc(C(=O)N3CCN(C(=O)c4ccco4)CC3)cn2c1N(C)C(=O)COc1ccccc1	i	nt	0	6	4041	-7
O=C1Nc2ccccc2C1=Nc1ccc(F)cc1	i	-6	-1	16	2953	4
Cc1cc(C)cc(NC(=S)N=Nc2c(O)n(C)c3ccc(S(=O)(=O)N4CCOCC4)cc23)c1	i	0	37*	4	1933	15
COc1cccc(NC(=O)c2cnsn2)c1	i	9	-2	-2	17160*	-4
CN1OC[C@@H]2CN3C(=O)N(c4ccccc4)c4ccccc4[C@@H]3C[C@@H]21	nt	nt	0	2	4427	-7
COC(=O)c1cc(C(=O)OC)cc(N2C(=O)CC(NNC(=O)c3ccccc3Br)C2=O)c1 (stereo not drawn)	1	6	-6	-8	17445*	-8
Cc1ccc(-c2nnc(SCC(=O)O)n2N)cc1	i	-1	?	-1	22439*	0
COCCNC(=O)C1(C)CCN(C(=O)c2nc(C)oc2C)C1 (stereo not drawn)	i	nt	0	-1	3799	5
COc1ccccc1N1CCN(S(=O)(=O)CCNC(=O)C(C)Oc2ccccc2)CC1 (stereo not drawn)	-1	nt	0	0	3569	2
Cc1ccccc1N(CC(=O)NC1CCCC1)C(=O)CS(=O)CC(=O)Nc1ccc2c(c1)OCO2 (stereo not drawn)	0	3	2	2	20092*	1
CCOc1cc(C(=O)NCc2ccncc2)cc(OCC)c1OCC	i	5	1	-2	19468*	-2
SMILES	BH1578 lux ind	BJeLR lethal	BoNT-A LC inh2	BoNT F protease	Bead autofluor	Anthrax LF inh2
C[C@@H]1CN([C@@H](C)CO)S(=O)(=O)c2ccc(Br)cc2O[C@@H]1CN(C)Cc1cccnc1	0	nt	0	-3	3398	-3
C=CCn1c(Cc2csc(N)n2)nnc1SCC(=O)OCC	i	2	2	-2	22718*	0
CSc1ccccc1C(=O)Nc1cccc([N+](=O)[O-])c1	-2	5	0	2	4563	-2
Cc1cc(C)n(CC(O)COCc2ccccc2)n1 (stereo not drawn)	1	-2	?	-3	20483*	-1
O=C(c1ccccc1F)N1CCC2CC1c1cc(N3CCCCC3)ccc12 (stereo not drawn)	1	nt	-2	-7	5881	-5
OC[C@@H]1CN(Cc2ccccc2)C[C@H](n2cnc3c(N4CCOCC4)ncnc32)O1	0	nt	0	-3	3844	-2
